Test systems include T-47D breast; BT-549 breast; MDA-MB-435 melanoma; SW-620 colon; MCF7 breast; HCT-116 colon; HCC-2998 colon; KM12 colon.
Assay in all cases: NCI-60 one-dose screen, 48 h (100 = growth as untreated, 0 = no growth, -100 = all killed)
Common to all, as to conditions: 10 µM unless noted

The structures appear in SMILES notation. Compounds without any hit were thinned out: in the full panel of roughly 83,000, 20% have a hit.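 Single-dose data. Exposure time 48 hours. Values below 10 considered active.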 A number with no mark means an inactive call. Activity calls are given as the source filed them.

Turning to `CCN1C(=O)N(CC)C2Nn3c(s/c(=C\c4ccc(Cl)cc4Cl)c3=O)=NC21` (stereo not given), the growth was 76.9% in the assay with T-47D breast; 38.6% in the assay with BT-549 breast; -40.7% (active) in the assay on MDA-MB-435 melanoma; 30.4% with SW-620 colon; 28.9% with MCF7 breast; 15.2% with HCT-116 colon. Besides, the growth in the assay with HCC-2998 colon was 73.9%; with KM12 colon it was 13.1%.

Turning to `C[n+]1cccc(CC(=O)NO)c1`, the growth was 79% in the assay on T-47D breast; 103% in the assay with BT-549 breast; 107% in the assay with MDA-MB-435 melanoma; 105% with SW-620 colon; 96.4% in the assay on MCF7 breast; 104% in the assay on HCT-116 colon. Besides, the figures for the growth in the assay on HCC-2998 colon and in the assay on KM12 colon were 110% and 107%, respectively.

For the molecule `N#CC1=C(NC=O)Oc2c(ccc3ccccc23)C1c1ccccc1` (stereo not given), the growth is 25.2% in the assay on T-47D breast; 25.9% in the assay with BT-549 breast; -33% (active) in the assay with MDA-MB-435 melanoma; 21.3% in the assay with SW-620 colon; 17.5% in the assay on MCF7 breast; 21.1% with HCT-116 colon. Further, the growth in the assay on HCC-2998 colon is 63%; with KM12 colon, 30.7%.

In the case of `CC/C=C/C/C=C/C/C=C/C/C=C/C/C=C/C/C=C/CCC(=O)Nc1ccn([C@@H]2O[C@H](CO)[C@@H](O)C2(F)F)c(=O)n1`, the growth is 28.9% in the assay with T-47D breast; 29.8% with BT-549 breast; 36.9% in the assay on MDA-MB-435 melanoma; 30.8% in the assay on SW-620 colon; 14.3% in the assay on MCF7 breast; 12.1% in the assay with HCT-116 colon. The growth was 55.1% in the assay on HCC-2998 colon and 43.5% in the assay on KM12 colon.

In the case of `Cc1cccc(NC(=O)N/C(N)=N/c2nc(C)c(C)s2)c1`, the growth with T-47D breast is 40.1%; with BT-549 breast, 70.3%; with MDA-MB-435 melanoma it was -28.5% (active); in the assay with SW-620 colon, 25.7%; in the assay on MCF7 breast, 27%; in the assay on HCT-116 colon, 33.5%. In addition, the growth in the assay with HCC-2998 colon was 63.7%; in the assay with KM12 colon, 23.4%.

On to `Cc1cc(C(=O)c2ccccc2)c(C)c2c1[nH]c1ccc(Cl)cc12`, for which the growth in the assay with T-47D breast was 63.5%; with BT-549 breast, 5.82% (active); in the assay on MDA-MB-435 melanoma, -25.4% (active); in the assay on SW-620 colon, 26.3%; with MCF7 breast, 13.1%; with HCT-116 colon, 5.1% (active). In addition, the growth was 21.8% in the assay on HCC-2998 colon and 0.781% (active) with KM12 colon.

As for `CCCCCCN(CCCCCC)c1ccc(/C=C2/SC(=O)N(c3nc(N4CCCC4)nc(N4CCCC4)n3)C2=O)c(C)c1`, the growth is 63.6% with T-47D breast; 88.1% in the assay with BT-549 breast; 75.5% in the assay with MDA-MB-435 melanoma; 73.2% with SW-620 colon; 54.8% in the assay on MCF7 breast; 45.5% in the assay on HCT-116 colon. Besides, the growth in the assay on HCC-2998 colon is 41.7%; in the assay on KM12 colon, 52.9%.

For the molecule `COc1cc(/C=C2\C(=O)ON=C2C)cc(OC)c1OC`, the growth in the assay on T-47D breast is 97.9%; in the assay with BT-549 breast, 112%; in the assay on MDA-MB-435 melanoma it was 102%; with SW-620 colon it was 97.7%; in the assay with MCF7 breast, 97%; in the assay on HCT-116 colon, 104%. Moreover, the growth in the assay with HCC-2998 colon was 94.5%; in the assay with KM12 colon it was 100%.

Turning to `O=C(c1ccc(Nc2nccc(NCCCCNc3ccnc4cc(Cl)ccc34)n2)cc1)N1CCCCC1`, the growth was -33.2% (active) in the assay with T-47D breast; 97.6% in the assay on BT-549 breast; -67.6% (active) in the assay on MDA-MB-435 melanoma; 2.09% (active) with SW-620 colon; 4.09% (active) with MCF7 breast; -18.6% (active) in the assay with HCT-116 colon. Further, the growth in the assay on HCC-2998 colon is -11.2% (active); in the assay on KM12 colon, 54.2%.

For the molecule `COC(=O)c1ccc(CSc2nnc(-c3c(C)nc4ccc(C)cn34)o2)cc1`, the growth in the assay with T-47D breast is 89.4%; in the assay on BT-549 breast it was 100%; in the assay on MDA-MB-435 melanoma it was 102%; in the assay on SW-620 colon, 108%; in the assay on MCF7 breast, 85.9%; with HCT-116 colon, 99.3%. Moreover, the values for the growth in the assay with HCC-2998 colon and with KM12 colon were 87% and 110%, respectively.

Turning to `COc1cc2nc(Cl)nc(Nc3ccc(S(=O)(=O)Nc4nccs4)cc3)c2cc1OC`, the growth with T-47D breast was 94.3%; in the assay with BT-549 breast it was 95.1%; in the assay with MDA-MB-435 melanoma, 106%; with SW-620 colon, 105%; in the assay on MCF7 breast, 103%; in the assay on HCT-116 colon, 95%. Moreover, the growth with HCC-2998 colon is 72.9%; with KM12 colon it was 112%.

On to `Cc1ccc(C(=O)COc2cccc(/C=C3\Oc4ccccc4C3=O)c2)cc1`, for which the growth in the assay with T-47D breast is 50.3%; in the assay with BT-549 breast, 124%; with MDA-MB-435 melanoma, 90.2%; in the assay with SW-620 colon it was 123%; with MCF7 breast, 116%; in the assay on HCT-116 colon it was 94.2%. In addition, the growth with HCC-2998 colon is 108%; in the assay on KM12 colon, 100%.

Regarding `COc1ccc(N2CCN(c3nc(-c4cc(OC)c(OC)c(OC)c4)nc4ccccc34)CC2)cc1`, the growth in the assay on T-47D breast is 45.4%; in the assay on BT-549 breast, 39.9%; in the assay on MDA-MB-435 melanoma, 67.1%; in the assay with SW-620 colon, 85.6%; in the assay with MCF7 breast, 83.3%; in the assay with HCT-116 colon it was 70%. The figures for the growth in the assay with HCC-2998 colon and in the assay on KM12 colon were 95.1% and 70%, respectively.

Take `CNS(=O)(=O)c1n[nH]nc1-c1cc(C(C)(C)C)c(O)c(C(C)(C)C)c1`: the growth is 78.9% in the assay with T-47D breast; 101% in the assay with BT-549 breast; 106% with MDA-MB-435 melanoma; 109% in the assay with SW-620 colon; 93.8% in the assay with MCF7 breast; 94.6% in the assay on HCT-116 colon. For the same molecule, the growth in the assay with HCC-2998 colon and in the assay on KM12 colon was 105% each time.

Consider `Cc1cc(NCCCCNc2ccnc3cc(Cl)ccc23)nc(Nc2ccc(C(=O)N3CCCC3)cc2)n1`, for which the growth in the assay with T-47D breast was -31.2% (active); with BT-549 breast it was 93.2%; in the assay with MDA-MB-435 melanoma it was -45% (active); in the assay on SW-620 colon it was -11.8% (active); in the assay on MCF7 breast it was 12.7%; with HCT-116 colon it was 2.57% (active). The growth is 8.57% (active) in the assay on HCC-2998 colon and 55.7% in the assay with KM12 colon.

These data come from PubChem BioAssay (NCI).
